Compound activity (PubChem BioAssay)
An excerpt weighted towards active compounds, which were near 1% of everything screened.
RXFP1 agonist: agonists of human relaxin receptor RXFP1; HEK293T-RXFP1 cAMP TR-FRET, 30 min; response scale: percent of porcine relaxin response, buffer zero; 370,000 compounds, 0.3% hits; Q9HBX9; Potency, µM (top dose mostly 57.5 µM), inactives show at the highest dose activation, actives largely listed as activators; active means well fitted activation curve with a large enough effect; inconclusive means small, poorly fitted or top-dose-only effect; further: potency means the concentration at half of the fitted maximal effect; on the % scale 0 is the no-effect control and ±100 the full control effect; nearly all actives have a fitted effect of over 60% in size
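HEK293T cells stably expressing RXFP1 were pretreated with the PDE4 inhibitor Ro 20174, exposed to compounds for 30 min at 37C, lysed, and cAMP was read by TR-FRET. Data normalized to buffer (basal) and 29 nM porcine relaxin (100%).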
TSHR antag: human thyrotropin receptor antagonism; activity change, negative = inhibition, % at 11.5 µM; TSHR-expressing cells, TSH-stimulated cAMP HTRF, 2 h; hits give low values; P16473; 330,000 compounds, 0.2% hits;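 active means activity change below a set negative limit, meaning inhibition stronger than a set level, cut at about -70% in these data; inconclusive means activity change between two set negative limits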; further: on the % scale 0 is the no-effect control and ±100 the full control effect
Target sequence (P16473 whole entry, looked up): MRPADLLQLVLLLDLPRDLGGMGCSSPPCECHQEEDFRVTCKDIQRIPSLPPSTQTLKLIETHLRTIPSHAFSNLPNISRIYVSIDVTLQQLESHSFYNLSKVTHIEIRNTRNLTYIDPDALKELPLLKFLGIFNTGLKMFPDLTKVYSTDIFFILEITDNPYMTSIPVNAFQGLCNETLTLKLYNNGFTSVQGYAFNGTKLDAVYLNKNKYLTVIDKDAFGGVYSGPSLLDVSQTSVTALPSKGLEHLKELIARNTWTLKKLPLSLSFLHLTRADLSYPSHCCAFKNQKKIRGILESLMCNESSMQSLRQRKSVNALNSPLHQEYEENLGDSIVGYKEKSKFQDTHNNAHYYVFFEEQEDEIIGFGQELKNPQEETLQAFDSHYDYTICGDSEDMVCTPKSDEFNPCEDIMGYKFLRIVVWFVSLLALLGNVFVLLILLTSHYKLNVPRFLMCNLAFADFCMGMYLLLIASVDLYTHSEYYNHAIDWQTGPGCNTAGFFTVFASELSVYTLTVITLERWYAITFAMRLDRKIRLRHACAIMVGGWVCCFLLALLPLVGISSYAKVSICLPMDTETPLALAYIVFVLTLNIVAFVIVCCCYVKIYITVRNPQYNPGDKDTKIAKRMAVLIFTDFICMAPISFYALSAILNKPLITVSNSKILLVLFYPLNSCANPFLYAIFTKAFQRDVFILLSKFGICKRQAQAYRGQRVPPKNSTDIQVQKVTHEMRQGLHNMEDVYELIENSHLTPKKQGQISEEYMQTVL
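Cell-based HTRF cAMP assay; TSHR cells + compound, TSH EC80 (4nM final), 2 h, 37 deg C. Lysis with anti-cAMP cryptate and cAMP-d2, 30 min RT, read 665/620 nm.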
gsp antag: antagonists of gsp mutant (McCune-Albright syndrome); gsp-mutant cells, cAMP HTRF, 30 min; Potency, µM (titrated, usually from 76.9 µM), for the others: top-dose activity change, negative = inhibition, hits mostly inhibitors; 340,000 compounds, 0.4% hits; AID 624288; calls by dose curve; cell line not stated here;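 further: intracellular cAMP measured with PDE inhibitor Ro 20-1724 present during compound exposure; potency means the concentration at half of the fitted maximal effect; on the % scale 0 is the no-effect control and ±100 the full control effect; nearly all actives have a fitted effect of over 65% in size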
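HTRF cAMP measurement after 30 min RT detection following 30 min, 37C compound treatment alongside […] (added as 300 uM solution) in G418-selected cells seeded at 2000/well and grown 16–24 h.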
RXFP1 antag: antagonists of human relaxin receptor RXFP1; Q9HBX9; HEK293-RXFP1, relaxin-stimulated cAMP HTRF, 30 min; hits give low values; activity change, negative = inhibition, % at 57.5 µM; 350,000 compounds, 0.59% hits;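 active means activity change of -60% or lower, but not beyond a set lower limit; inconclusive means change between -60% and -40%, or beyond the set limit; inactive means change above -40%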; further: on the % scale 0 is the no-effect control and ±100 the full control effect
gsp agonist: gsp mutant agonism; gsp mutant cells, cAMP HTRF, 30 min; Potency, µM (top dose mostly 76.9 µM), for the others: at the top dose activation (cAMP increase), usual class: activators; 340,000 compounds, 0.13% hits; AID 624287; active means well fitted activation curve with a large enough effect; inconclusive means small, poorly fitted or top-dose-only effect, or another doubt; inactive means no such curve, though single readings can be large or run the other way; cell line not stated here;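 further: phosphodiesterase inhibitor Ro 20-1724 added with compounds to block cAMP breakdown; potency means the concentration at half of the fitted maximal effect; nearly all actives have a fitted effect of over 60% in size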
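Cells stably selected in G418 were plated at 2000/well, grown 16-24 hr, then given compounds in DMSO with the PDE inhibitor […] (300 uM solution added) for 30 min at 37C; cAMP was read by HTRF.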
Numbers without * were called inactive; u = inconclusive; x = no result shown; [ ] = dose if it differs, or a comment.

SMILES | RXFP1 agonist | TSHR antag | gsp antag | RXFP1 antag | gsp agonist
CCOC(=O)c1c(C)n(-c2ccc(C)cc2)c2ccc(OCC(O)CN3CCN(C)CC3)cc12 (stereo not drawn) | 0% | 23 | 11% | -86* | -25%
COc1ccc(CNCc2cc(C)c(OC)cc2C)c(OC)c1 | -1% | -129* | 13% | -9 | 16%
CCOc1ccc(C(=O)Nc2cccc(NC(=O)c3ccco3)c2)cc1Cl | 2% | x | x | 9 | x
O=C1C2CC=CCC2C(=O)N1c1ccc(N2CCN(c3ccccn3)CC2)c([N+](=O)[O-])c1 (stereo not drawn) | 1% | -7 | 22µM* | -31 | -1%
CCOC(=O)c1noc2nc(C)n(Cc3cccc(C#N)c3)c(=O)c12 | 8% | x | x | -34 | x
O=C1CC(c2cccc([N+](=O)[O-])c2)c2c(ccc3ccccc23)N1 (stereo not drawn) | 0% | -6 | 40µM* | -7 | 8%
Cc1ccc(CN(Cc2ccco2)C(=O)COc2cccc(C)c2C)o1 | 0% | x | x | -96* | x
COc1ccc(S(=O)(=O)NCCc2cn3nc(C)c(C)nc3n2)cc1F | 9% | -88* | 2% | 18 | 18%
CC1(C)N=C(N)N=C(N)N1CCCCc1ccccc1 | x | x | -11% | -6 | 14µM*
COc1ccc(N2CCN(c3csc4ccc(Cl)cc4c3=O)CC2)cc1 | 2% | x | x | -22 | x
CC[n+]1ccc(/C=C/c2ccc(N(C)C)cc2)c2ccccc21 | -16% | -71* | u | u | -144%
CSc1nnc(NC(=O)c2nc(S(=O)(=O)Cc3ccccc3F)ncc2Cl)s1 | -2% | -46 | 35µM* | -40 | -16%[15.4 µM]
CCOc1ccc(Nc2cc(C)nc3ccc(C)cc23)cc1 | x | x | u | -31 | -15%[15.4 µM]
CC(C)c1nnc(NC(=O)c2nc(S(=O)(=O)Cc3ccccc3F)ncc2Cl)s1 | 2% | u | u | -28 | -3%
CCCn1c(=S)[nH]c2cc(C(=O)N(CCO)Cc3ccccc3)ccc2c1=O | 3% | 0 | -27% | -75* | -13%
CC(=O)[C@H]1CCC2C3CC=C4C[C@@H](OS(=O)(=O)O)CC[C@]4(C)C3CC[C@@]21C (stereo partly drawn) | x | -10 | x | x | x
Cc1cccc(N2CCN(C(=O)CCCSc3nc4ccccc4[nH]3)CC2)c1C | 2% | -1 | 45µM* | -29 | -3%
Cc1ccc(S(=O)(=O)Nc2ccc(N=Nc3ccc(O)cc3)cc2)cc1 | 0% | -75* | -20% | -27 | 8%[15.4 µM]
COc1ccc(-n2nc(C(=O)NCCc3ccc(OC)c(OC)c3)c3c4ccccc4n(C)c3c2=O)cc1Cl | 2% | x | x | 4 | x
N#CC1(c2ccc(F)cc2)CCC(=O)CC1 | x | x | x | -9 | x
CN(C)C(=S)Nc1cccc(-c2n[nH]c(=S)o2)c1 | 20% | 15 | 0% | -4 | 7%[15.4 µM]
Cc1ccccc1Nc1c(-c2cccnc2)nc2cccc(C)n12 | 0% | 7 | -10% | u | -21%
COc1ccccc1NC(=O)C(=O)c1cc(C)n(-c2cc(C)cc(C)c2)c1C | 0% | x | x | -29 | x
O=C(CN1CCCCC1)Nc1ccccc1 | 3% | -2 | 15% | -10 | -14%
NS(=O)(=O)c1ccc(N2CCCCS2(=O)=O)cc1 | x | x | x | 25 | x
SMILES | RXFP1 agonist | TSHR antag | gsp antag | RXFP1 antag | gsp agonist
Cc1cccc(OCC(=O)N(Cc2ccc(N(C)C)cc2)Cc2ccco2)c1C | -1% | x | x | -17 | x
Cc1sc2ncnc(SCC(=O)N(C)C3CCS(=O)(=O)C3)c2c1C (stereo not drawn) | u | 6 | 7% | -17 | 27%[15.4 µM]
Cc1cccc(NC(=O)c2cc(NC(=O)C3CCCCC3C(=O)O)ccc2N2CCCCC2)c1 (stereo not drawn) | -1% | -22 | 35µM* | 2 | -38%
Cc1cccc(C(=O)n2nc(C)c(S(=O)(=O)N3CCOCC3)c2C)c1 | 1% | x | x | x | x
O=C(COc1ccccc1O)Nc1ccc(Cl)cc1 | -3% | 7 | 35µM* | 5 | 18%
O=C(O)c1ccc(Nc2nc3c(s2)CCCC3)cc1 | -2% | -2 | -15% | -8 | 10µM*
